Assay results from PubChem BioAssay (Tox21).
Where “and” joins values, the source holds several entries; their conditions need not be identical. Identical values can stand only once. Inconclusive results are not listed. Entries that show only a call come without a potency. Calls of active or inactive are those of the source. The call rests on the fitted dose curve; in most records, active means well fitted cell-killing curve with a large enough effect in the repeat runs; inconclusive means weak or mixed curves, or effect the other way; inactive means flat fitted curve, though single readings scatter.

Experiment: qHTS RealTime-Glo MT Cell Viability Assay in HEK293 cells - 0 hour (AID 1224880); further: nearly all actives have a fitted effect of over 45% in size
Conditions: RealTime-Glo luminescence; series mostly up to 76.8 µM
Procedure, shortened: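 HEK293 + NanoLuc + prosubstrate, 600 cells/well; 5 h, 37 C/5% CO2; compound 23 nL in DMSO by pintool; 37 C; luminescence read at 0, 8, 16, 24, 32 and 40 h time points.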
Potency means the concentration at half of the fitted maximal effect.

| Compound | Potency |
| --- | --- |
| O=c1[nH]c2ccccc2n1CCCN1CCN(C(c2ccccc2)c2ccccc2)CC1 | inactive |
| CC1=Nc2ccccc2C1(C)C | inactive |
| CC(=O)[C@H]1CC[C@H]2[C@@H]3CCC4=CC(=O)CC[C@]4(C)[C@H]3CC[C@]12C | 15.4 µM (active) and 19.5 µM (active) |
| CCCc1ccc(OCC(=O)N2CCN(C(=O)COc3ccc(CCC)cc3OC)CC2)c(OC)c1 | inactive |
| O=[N+]([O-])c1ccc(O)cc1C(F)(F)F | inactive |
| OC[C@H]1O[C@H](O[C@H]2O[C@H](CO)[C@@H](O)[C@H](O)[C@H]2O)[C@H](O)[C@@H](O)[C@@H]1O | inactive |
| CCCC(=O)OCOC(=O)C1=C(C)NC(C)=C(C(=O)OC)C1c1cccc(Cl)c1Cl (configuration not stated) | 9.52 µM (active) |
| COc1cc(S(=O)(=O)O)c(C)cc1N=Nc1c(O)ccc2cc(S(=O)(=O)O)ccc12 | inactive |
| CC[N+](CC)(CC)CCOc1ccc(/C=C/c2ccccc2)cc1 | inactive |
| CCCC[P+](C)(CCCC)CCCC | inactive |
| Nc1cc(Cl)c(O)c(Cl)c1 | inactive |
| Clc1nnc(Cl)c2ccccc12 | inactive |
| CCCCCCCCCCCC(=O)OCC(C)OC(=O)CCCCC(=O)O (configuration not stated) | inactive |
| CCOC(=O)c1ccc(C2CCC(NC[C@H](O)COc3ccc(O)c(NS(C)(=O)=O)c3)CC2)cc1 (some centres not stated) | inactive |
| Cc1c(C)c2c(c(C)c1O)CC[C@@](C)(CCC[C@H](C)CCC[C@H](C)CCCC(C)C)O2 | inactive |
| Cc1ccc(C(=O)O)cc1 | inactive |
| COc1ccc2c(c1)c(CC(=O)OC/C=C(\C)CC/C=C(\C)CCC=C(C)C)c(C)n2C(=O)c1ccc(Cl)cc1 | inactive |
